Screen size: about 310,000 compounds; about 14,000 (4.5%) showed an effect of 50% or more. Effects have a minus sign here. The entries come from a sample that favours strong results as a whole.
Target: human ether-à-go-go-related gene (hERG) potassium channel (human, UniProt Q12809)
Test: primary screen, population patch clamp on CHO cells stably expressing hERG; higher = less effect of the substance
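Further: peak tail current of the secondary pulse compared with the same well before compound.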

Chain of human ether-à-go-go-related gene (hERG) potassium channel (Q12809 whole entry, looked up): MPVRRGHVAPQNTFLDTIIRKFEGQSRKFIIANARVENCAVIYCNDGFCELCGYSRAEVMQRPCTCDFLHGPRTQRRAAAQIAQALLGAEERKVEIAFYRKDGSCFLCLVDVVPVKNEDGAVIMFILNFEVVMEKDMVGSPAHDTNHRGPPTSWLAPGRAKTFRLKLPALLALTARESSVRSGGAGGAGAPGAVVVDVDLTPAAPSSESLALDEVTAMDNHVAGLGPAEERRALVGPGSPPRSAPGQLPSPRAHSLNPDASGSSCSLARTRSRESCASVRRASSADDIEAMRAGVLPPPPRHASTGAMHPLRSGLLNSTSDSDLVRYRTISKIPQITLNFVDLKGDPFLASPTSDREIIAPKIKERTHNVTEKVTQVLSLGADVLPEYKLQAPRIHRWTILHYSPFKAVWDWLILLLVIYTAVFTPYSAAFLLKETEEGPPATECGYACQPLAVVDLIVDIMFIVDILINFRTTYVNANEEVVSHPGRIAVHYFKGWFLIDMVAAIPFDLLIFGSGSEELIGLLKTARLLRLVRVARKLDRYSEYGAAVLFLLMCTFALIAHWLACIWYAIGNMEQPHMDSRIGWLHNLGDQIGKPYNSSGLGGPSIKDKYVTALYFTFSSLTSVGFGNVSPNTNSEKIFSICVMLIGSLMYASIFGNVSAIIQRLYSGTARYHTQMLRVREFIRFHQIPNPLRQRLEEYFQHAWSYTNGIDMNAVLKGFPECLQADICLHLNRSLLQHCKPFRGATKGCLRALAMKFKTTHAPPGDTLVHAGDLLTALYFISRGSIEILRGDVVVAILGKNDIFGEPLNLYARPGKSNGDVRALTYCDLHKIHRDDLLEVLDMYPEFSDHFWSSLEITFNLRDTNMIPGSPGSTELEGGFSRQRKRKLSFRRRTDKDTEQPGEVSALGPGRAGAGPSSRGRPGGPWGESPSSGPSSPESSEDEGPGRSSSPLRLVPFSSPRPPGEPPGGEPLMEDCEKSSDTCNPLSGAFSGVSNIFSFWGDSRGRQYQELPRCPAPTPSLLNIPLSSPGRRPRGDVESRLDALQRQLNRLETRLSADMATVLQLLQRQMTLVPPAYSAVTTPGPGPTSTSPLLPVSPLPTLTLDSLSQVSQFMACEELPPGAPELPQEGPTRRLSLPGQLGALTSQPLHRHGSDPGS

Row | SMILES | hERG current change (%, negative = inhibition) at 10uM
1 | C=CCNC(=O)c1ccc(CN(c2ccc(OCC)cc2)S(=O)(=O)c2ccc(C)cc2)cc1 | -62%
2 | O=C(OCc1ccccc1)/C(=C/c1cccc([N+](=O)[O-])c1)NC(=O)c1ccco1 | -63.3%
3 | Cn1c(SCC(=O)NC2CCCCC2)nnc1-c1ccncc1 | 13.2%
4 | Cc1ccc(C(=O)NCCCN2CCOCC2)cc1 | 3.81%
5 | Cc1nc2cc(C(=O)O)ccc2s1 | 5.41%
6 | O=C1c2ccc(-c3ccc4c(c3)C(=O)N(CCO)C4=O)cc2C(=O)N1CCO | 14.6%
7 | CCC(C)(C)NC(=O)CN(Cc1ccccc1Cl)C(=O)CCC(=O)Nc1cc(C)ccn1 | -4.7%
8 | Cc1ccc(CN2CCN(Cc3ccon3)CC2CCO)cc1 (centres unmarked) | -11.1%
9 | CN1CC(C(=O)c2ccc(Cl)cc2)C(c2ccc(N(C)C)cc2)C1 (centres unmarked) | -57.9%
10 | Cc1ccc(NC(=O)C(c2ccccc2)N2CCN(CC(=O)NC3CC3)CC2)cc1 (centres unmarked) | -18.1%
11 | CCc1ccc2[nH]c(=O)c(CN(CCN(CC)CC)C(=O)NC3CCCCC3)cc2c1 | -66.6%
12 | O=C(CNc1cccc(S(=O)(=O)N2CCCCC2)c1)Nc1cccc(F)c1 | -9.9%
13 | Cl.NCCc1ccc(OCc2ccccc2)c(OCc2ccccc2)c1 | -22.1%
14 | Brc1cccc(-c2nnc3sc(CNC4CCCC4)cn23)c1 | -16.2%
15 | COc1cc(/C=C/c2cccc[n+]2C)ccc1OCC(=O)Nc1ccccc1C.[I-] | 8.13%
16 | FC(F)(F)c1nnc2ccc(NCc3ccccc3)nn12 | 8.9%
17 | Fc1cccc(Cl)c1-c1nnc2ccc(C(F)(F)F)cn12 | 10.9%
18 | CC(=O)Nc1ccc(N2C(=O)C3C4CC(=O)C(c5ccccc54)C3C2=O)cc1 (centres unmarked) | 7.32%
19 | O=C(c1cc2c(=O)n3ccccc3nc2s1)N1CCN(Cc2ccccc2)CC1 | -27.7%
20 | CC(C)C(CCNCc1ccccn1)c1ccc(Cl)cc1 (centres unmarked) | -41.6%
21 | COc1ccc(/C=C/CN2CCN(Cc3ccccc3)C(CCO)C2)cc1 (centres unmarked) | -51.9%
22 | N#C/C(=C\c1ccc(F)cc1)C(=O)Nc1ccccn1 | 2.68%

Row | SMILES | hERG current change (%, negative = inhibition) at 10uM
23 | O=c1c2ccccc2nc(SCCN2CCOCC2)n1CCc1ccccc1 | -15.4%
24 | COc1ccc(C(=O)CNc2ccccc2C#N)cc1 | 28.1%
25 | O=C(CN1CCN(c2ccc(O)cc2)CC1)Nc1ccc(-c2ccccc2)cc1 | -5.1%
26 | O=C(NC1CC2CCC1C2)c1ccco1 (centres unmarked) | -5.69%
27 | CCc1cc2c(cc3c(=O)n(CC(=O)NCCCN4CCCCCC4)nc(CC)n32)s1 | -72.7%
28 | O=C(NC1CC(=O)N(c2ccc(Cl)cc2)C1)N1CCN(C(=O)c2ccco2)CC1 (centres unmarked) | -91.6%
29 | COc1cccc(CNC(=O)c2ccc(Cl)c(S(=O)(=O)N3CCOCC3)c2)c1 | -19.5%
30 | CCCCCC(=O)Nc1cccc(C2=NOC3(C2)C[C@H](C(N)=O)N(C(=O)CC)C3)c1 (some centres unmarked) | 6.18%
31 | CCn1c(SCC(=O)Nc2ccc(F)cc2)nnc1C1CC1 | -0.652%
32 | CCc1ccc(OCC(=O)Nc2ccc(CN3CCCCC3)cc2)cc1 | -18%
33 | Cc1c(C(=O)N2CCN(c3ccccn3)CC2)oc2ccccc12 | -28%
34 | CC(COc1ccccc1Cc1ccccc1)N1CCCCC1.O=P(O)(O)O (centres unmarked) | -70.1%
35 | CCc1nnc(NC(=O)CSc2nnc(-c3ccco3)n2CC)s1 | 13.7%
36 | COc1cc(OC)cc(C(=O)NC(C)c2cnn(-c3ccccc3C)c2C)c1 (centres unmarked) | -1.48%
37 | Cc1ccc(NC(=O)CN(C)Cc2ccc(F)cc2)c([N+](=O)[O-])c1 | -17.8%
38 | O=C1C2CCCN2C(c2ccccc2F)N1c1cccc(Cl)c1 (centres unmarked) | 3.69%
39 | Cc1ccc2nc(N(CCCN(C)C)C(=O)COc3ccc(Cl)cc3)sc2c1.Cl | -8.71%
40 | O=C(NCc1ccco1)/C(=C\c1cccc([N+](=O)[O-])c1)NC(=O)c1ccco1 | -64.7%
41 | CN1C(=O)NC(c2ccccc2Cl)C2=C1CC(C)(C)CC2=O (centres unmarked) | 5.71%
42 | Cc1ccccc1Cn1cc(S(=O)(=O)CC(=O)N2CCCCC2)c2ccccc21 | 7.27%
43 | O=C(COc1ccc(-n2cnnn2)cc1)Nc1ccccc1OC(F)F | 4.44%
44 | C/C(=C\C(=O)N1CCc2ccccc21)C(=O)O | 18.5%
